High-throughput results: PubChem BioAssay, National Center for Advancing Translational Sciences (NCATS)
DT40 TDP1 no CPT – qHTS for Inhibitors of human tyrosyl-DNA phosphodiesterase 1 (TDP1): qHTS in cells in absence of CPT. DT40 Tdp1-/- hTDP1 cells, no CPT, ATP luminescence, 48 h. Potency, µM (top dose mostly 46.2 µM), without a hit: top-dose activity change, negative = growth inhibition, usual class: inhibitors. actives 15% (n = 420,000); note: potency is the fitted concentration of half-maximal effect; nearly all actives have a fitted effect of over 55% in size
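Camptothecin absent (DMSO only). Human TDP1-complemented DT40 knockout cells, 400 cells/well, 37 °C for minimum 48 hr; ATP measured via CellTiter-Glo, 30 min dark incubation, luminescence.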
IL-1B inflam inh – qHTS for Inhibitors of Inflammasome Signaling: IL-1-beta AlphaLISA Primary Screen; AID 743279, 2014; THP-1 LPS/ATP IL-1B secretion, AlphaLISA, 16 h; active compounds read low; actives 4.7% (n = 360,000); activity change, % at 57.5 µM; in the data active = activity change below about -50%; inconclusive = mostly about -30% to -49%
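Secreted IL-1B measured by AlphaLISA bead assay after 16 h compound exposure of THP-1 cells; compounds (final up to 57.5 uM) added 1 h before LPS (250 ng/mL) and ATP (1.25 mM) stimulation; lower signal means less secretion.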
DT40 TDP1 CPT – qHTS for Inhibitors of human tyrosyl-DNA phosphodiesterase 1 (TDP1): qHTS in cells in presence of CPT | chicken DT40 Tdp1-/-;hTDP1 cells + 20 nM CPT, ATP luminescence, 48 h | Potency, µM (highest dose often 46.2 µM), for inactives: at the top dose activity change, negative = growth inhibition, actives largely listed as inhibitors | actives 12% (n = 420,000) | AID 686979, 2013; note: potency is the fitted concentration of half-maximal effect; nearly all actives have a fitted effect of over 55% in size
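Chicken DT40 Tdp1-/- cells complemented with human TDP1, 400 cells/well, exposed to compounds plus 20 nM camptothecin for at least 48 h at 37 C; viability read as ATP content by CellTiter-Glo luminescence.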
ELG1 DNA repair – qHTS screen for small molecules that inhibit ELG1-dependent DNA repair in human embryonic kidney (HEK293T) cells expressing luciferase-tagged ELG1; HEK293T ELG1-luciferase reporter, luminescence, 16 h; DNA damage induced by 5-fluorouridine; Potency, µM (titrated, usually from 46.1 µM), for the others: at the highest dose activity change, negative = inhibition, actives largely listed as inhibitors; actives 2.3% (n = 330,000); AID 504467, 2011; note: potency is the fitted concentration of half-maximal effect; nearly all actives have a fitted effect of over 55% in size
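Step one: seed 2,000 cells per well. Step two: pin-transfer compound or DMSO alongside 5-fluorouridine. Step three: incubate 16 hr, 37 °C, 5% CO2. Step four: add ONE-Glo, wait 30 min, read luminescence.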
HT1080NT lethal – qHTS for induction of synthetic lethality in tumor cells producing 2HG: qHTS for the HT-1080-NT fibrosarcoma cell line; Potency, µM (titrated, usually from 46.1 µM), for the others: top-dose activity, negative = less viability, most hits filed as cytotoxic; actives 1.6% (n = 360,000); AID 686970, 2013; HT-1080-NT fibrosarcoma viability, CellTiter-Glo ATP luminescence, 48 h;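 note: NT is the 2HG producing partner of a matched IDH1 knockdown line; potency is the fitted concentration of half-maximal effect; 0% = DMSO-treated cells and -100% = media-only wells without cells; nearly all actives have a fitted effect of over 55% in size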
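Luminescent CellTiter-Glo readout after 48 hours of compound exposure at 37 degrees C defined viability of HT-1080-NT cells. Activity was normalized to DMSO wells and cell-free media wells; concentration-response curves were fitted and assigned curve classes.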
HT1080 IDH1KD tx – qHTS for induction of synthetic lethality in tumor cells producing 2HG: qHTS for the HT-1080-IDH1KD cell line. HT-1080 IDH1 knockdown viability, ATP luminescence, 48 h. Potency, µM (series often up to 46.1 µM), inactives show at the top dose activity, negative = toxicity, usual class: cytotoxic. actives 2% (n = 360,000). AID 686971, 2013;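 note: potency is the fitted concentration of half-maximal effect; 0% = DMSO wells and -100% = cell-free medium wells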
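Knockdown cells (IDH1KD HT-1080) received compounds 2 h after plating at 750 cells/well and were kept 48 h at 37 °C in 5% FBS RPMI. A CellTiter-Glo luminescence read gave % activity for curve fitting.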
An asterisk follows results filed as active; i = inactive; ? = inconclusive; / = not tested or not shown; [ ] = remark or other dose. Only some compounds are listed: those with a hit (about 19% of all), similar ones and a draw of the others. Unless noted, calls come from the whole dose curve; as a rule, active = well fitted curve in the direction sought with a large enough effect; inconclusive = small, poorly fitted or top-dose-only effect, or another doubt; inactive = no such curve, though single readings can be large; an effect the other way counts as inactive or inconclusive. Unless noted, % is set by controls: 0 for no effect and ±100 for the full control effect.

SMILES	DT40 TDP1 no CPT	IL-1B inflam inh	DT40 TDP1 CPT	ELG1 DNA repair	HT1080NT lethal	HT1080 IDH1KD tx
CCOc1ccc2[nH]c3c(N4CCN(c5ccccn5)CC4)ncnc3c2c1	15.8µM*	-77.2*	8.91µM*	16.4µM*	?	?
CCCCNC(=O)CCc1nc2cccnc2n1Cc1ccccc1	12.6%	-0.9	-3.1%	-5.6%	10.0%	0.8%
CC(C)(C)c1ccc(C(=O)C[n+]2ccccc2Cl)cc1	?	/	-22.8%	/	/	/
O=C(CCc1nc(-c2ccccc2)no1)NCc1ccccc1CN1CCOCC1	?	37.5	?	-2.1%	0.3%	4.3%
CC(C)C(C)(C#N)NC(=O)CSc1nc2scc(-c3ccc(F)cc3)c2c(=O)n1Cc1ccccc1 (configuration not stated)	?	-7.2	?	?	2.4%	1.2%
CCOC(=O)C1CCCN(C(=O)c2sc3nc(-c4ccc(F)cc4)cn3c2C)C1 (configuration not stated)	25.9µM*	0.0	?	?	-8.2%	-9.3%
Cc1nn(CC(=O)NCCc2ccccc2)c(=O)c2ccccc12	-3.4%	2.0	-3.3%	-2.6%	23.8%	17.0%
CCCc1cc(=O)[nH]c(Nc2ccc3c(c2)OCCO3)n1	-26.4%	23.3	-3.9%	12.3%	1.2%	3.2%
C=CCOc1c(CNc2ccc(S(N)(=O)=O)cc2)cccc1OC	18.4µM*	?	?	?	-9.6%	-10.4%
CN1CCN(Cc2cn[nH]c2-c2ccc(F)cc2F)[C@@H](c2ccccc2)C1	-14.4%	?	0.0%	4.4%	-1.1%	-11.6%
O=C(Cn1nnc(-c2ccccc2Cl)n1)Nc1ccc(Br)cc1	-26.0%	/	-11.2%	/	/	/
Cc1ccc(C)c(N2CCN(CCCNC(=O)c3cnn(-c4ccccc4)c3C3CCN(C(=O)OC(C)(C)C)CC3)CC2)c1	4.61µM*	/	6.51µM*	/	/	/
Oc1ccc(N=Nc2ccccc2C(F)(F)F)c2cccnc12	1.03µM*	16.2	0.82µM*	?	-26.1%	?
Cc1ccc(CN2C(=O)CC(c3ccc(Cl)cc3)c3c(C)nn(-c4nc(C)cc(C)n4)c32)cc1 (configuration not stated)	20.6µM*	/	?	/	/	/
O=C(c1ccc2c(=O)n(CCc3ccccc3)c(=O)[nH]c2c1)N1CCN(c2ccc(Cl)cc2)CC1	18.4µM*	/	16.4µM*	/	/	/
CN(C(=O)c1cccc(S(=O)(=O)N2CCCC2)c1)C1CCCCC1	?	18.1	?	16.2%	6.3%	0.9%
COc1ccc2nc(N3CCCC(C(=O)NCCc4ccc(OC)c(OC)c4)C3)sc2c1 (configuration not stated)	13µM*	-0.8	?	?	-23.0%	11.4%
Cc1ncc(CN2CCC(C(=O)Nc3cccc(-c4cscn4)c3)CC2)cn1	?	i	?	-15.2%	-2.5%	-10.4%
CCN(CC)C(=O)Cn1c(=O)nc(-c2ccccc2F)c2cc(Cl)ccc21	-9.9%	/	-7.6%	/	/	/
O=C(CN1CCN(c2nc(-c3ccccc3)cs2)CC1)NNC(=O)c1ccco1	-26.4%	-18.1	-27.8%	11.4%	-16.7%	0.1%
COc1ccccc1/C=N/Nc1cc(N(C)C)nc(N(C)C)n1	?	-153.0*	1.0%	?	?	?
Fc1ccc2c(c1)C(c1ccncc1)=NNC(c1ccc(Cl)cc1)=N2	-27.2%	-67.3*	?	-20.0%	-3.7%	-9.0%
NS(=O)(=O)c1ccc(CCNCc2cc(Cl)ccc2OCc2ccccc2)cc1	?	-99.9*	?	-12.2%	?	?
O=C(NCC1CCCN1S(=O)(=O)c1ccccc1)c1cccc(Cl)c1 (configuration not stated)	?	-21.8	?	-14.9%	0.1%	5.2%
Cc1noc(C)c1CSc1nc2ccccc2c(=O)n1-c1ccc(F)cc1F	7.31µM*	-12.2	8.2µM*	?	?	16.4µM*
SMILES	DT40 TDP1 no CPT	IL-1B inflam inh	DT40 TDP1 CPT	ELG1 DNA repair	HT1080NT lethal	HT1080 IDH1KD tx
NC(=O)CC(NC(=O)Cc1ccc(Br)cc1)c1ccc(NCCc2ccccc2F)c([N+](=O)[O-])c1 (configuration not stated)	-11.7%	0.9	-27.0%	-0.7%	-12.4%	0.9%
Cc1noc(C)c1-c1nc(N2CCN(C)CC2)c2ccccc2n1	-9.8%	/	-19.5%	/	/	/
COCCn1c(C)cc(C(=O)CSc2cc(C)c3ccc(OC)cc3n2)c1C	16.4µM*	6.2	?	-11.6%	-19.8%	-17.1%
CC1CCc2c(sc3nnn(CC(=O)Nc4ccccc4Cl)c(=O)c23)C1 (configuration not stated)	16.4µM*	/	?	/	/	/
CC(=O)NC1(C(F)(F)F)N=C(c2ccccc2)NC1=O (configuration not stated)	-20.8%	7.4	-11.8%	10.3%	24.6%	23.5%
O=C(NCc1ccccn1)c1cccc(S(=O)(=O)N2CCCCC2)c1	7.2%	-5.8	-3.4%	8.2%	12.3%	1.0%
CC(C)C[C@@H](CN1CCC[C@H]1CN1C(=O)C(=O)NC[C@@H]1Cc1ccc(O)cc1)N1C[C@H](Cc2ccccc2)N(CC2CCCCC2)C(=O)C1=O	?	-1.5	?	/	?	?
CCCN1C(=O)CC(c2ccc(OC)c(OC)c2)C1=O (configuration not stated)	3.0%	9.2	0.0%	/	28.0%	5.4%
O=C(/C=C/c1ccc2ccccc2n1)N1CCN(S(=O)(=O)c2ccc(F)cc2)CC1	?	-89.0*	?	?	-23.0%	?
CN1C(C(=O)NCc2cccc(Br)c2)CC2Cn3c(nc4cc(Cl)c(Cl)cc43)C21 (configuration not stated)	?	-7.7	-27.2%	-0.2%	-0.1%	-2.1%
O=C(Nc1ccc(Nc2ccccc2)cc1)c1ccc(Cl)c([N+](=O)[O-])c1	10.3µM*	-11.2	13µM*	-1.9%	-26.3%	?
C/C(=N\NC(=O)c1cc(O)ccc1O)c1cccc(NC(=O)c2ccc(Cl)cc2)c1	18.4µM*	-86.2*	?	?	-1.9%	?
COc1ccc(C)cc1NC(=O)CSc1nnc2ccc(-c3ccncc3)nn12	?	-15.2	-10.2%	12.8%	5.2%	-5.7%
CCOc1ccccc1-c1cc(C(=O)N/N=C/c2ccc3c(c2)OCO3)c2ccccc2n1	9.2µM*	7.7	11.6µM*	?	-7.4%	-20.6%
Cc1cc(C)c2nc(N3CCN(C)CC3)c(C#N)cc2c1	?	5.8	-19.2%	0.0%	-1.7%	-3.4%
COc1ccc(NC(=O)c2sccc2SCc2cccc(C(F)(F)F)c2)cc1	?	-20.1	?	0.2%	?	8.91µM*
COc1ccc2c(c1)-c1nc(-n3ncc(C(=O)NCC4CCCN(C)C4)c3C3CC3)ncc1CC2 (configuration not stated)	-18.4%	/	3.7%[9.04 µM]	/	/	/
